High-throughput results as filed in PubChem.
PRMT1 inh – PRMT1 methyltransferase inhibitors, primary screen, biochemical, fluorescence polarization; recombinant PRMT1, activity-based probe fluorescence polarization; Protein arginine N-methyltransferase 1 (Homo sapiens), Q99873; actives 1.3% (n = 370,000); inhibition, % at 2.79 µM;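 active means inhibition above about 21% made by adding two undisclosed values, limit read from the data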
rCAG binder – binders of r(CAG) RNA repeats, primary screen, biochemical, fluorescence | inhibition, % at 3 µM | r(CAG) RNA repeat, TO-PRO-1 dye displacement fluorescence | AID 651821, 2012 | actives 1.3% (n = 370,000);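 active means inhibition above the plate cutoff, the mean of all test compounds on that plate plus 3 SD, cut at about 35% in these data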;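 further: 0% = DMSO alone and 100% = 100 µM mitoxantrone as full dye displacement; higher means more dye released from RNA so lower well fluorescence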
NOD2-RIPK2 inh – NOD2-RIPK2 binding disruptors in cells, primary screen, fluorescence, CHO cells, BLA complementation | CCF4 ratio | Receptor-interacting serine/threonine-protein kinase 2 (Homo sapiens), O43353 | actives 0.38% (n = 360,000) | AID 624267, 2012 | inhibition, % at 4.98 µM; in the data active means inhibition above about 21%;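 further: 0% = vehicle only and 100% = reference blocker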
ABHD5 PLIN5 PPI – ABHD5-PLIN5 interaction inhibitors, primary screen, cell lysate, split luciferase complementation, luminescence | Perilipin-5 (Homo sapiens) + 1-acylglycerol-3-phosphate O-acyltransferase ABHD5 (Homo … | Split G. princeps luciferase complementation, 4 h | inhibition, % at 4 µM | actives 0.78% (n = 360,000);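 active means inhibition above the mean inhibition across every tested compound plus 3 SD, cut at about 22% in these data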;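 further: 0% = DMSO only wells and the 100% control is not disclosed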
TLR9-MyD88 block – inhibitors of TLR9-MyD88 association in cells, primary screen, cell-based, CHO, BLA complementation, fluorescence. inhibition, % at 4.98 µM. AID 504734, 2011. Toll-like receptor 9 (Homo sapiens) + Myeloid differentiation primary response protein …. actives 0.21% (n = 340,000). CCF4 FRET ratio;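 active means inhibition above the mean over all tested compounds plus 3 SD, cut at about 21% in these data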;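 further: 0% = DMSO only wells and 100% = clavulanate BLA inhibitor control wells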
TLR4 MyD88 comp – inhibitors of TLR4-MyD88 association in cells, primary screen, cell-based, HeLa CL3-4, BLA complementation, FRET ratio. HeLa CL3-4 TLR4/MyD88 BLA complementation. AID 861, 2007. inhibition, % at 8.4 µM. actives 0.18% (n = 200,000). Toll-like receptor 4 (Homo sapiens) + Myeloid differentiation primary response protein …; in the data active means inhibition above about 25%;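 further: 0% = vehicle and 100% = reference inhibitor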
Target sequence (O00206 whole entry, looked up): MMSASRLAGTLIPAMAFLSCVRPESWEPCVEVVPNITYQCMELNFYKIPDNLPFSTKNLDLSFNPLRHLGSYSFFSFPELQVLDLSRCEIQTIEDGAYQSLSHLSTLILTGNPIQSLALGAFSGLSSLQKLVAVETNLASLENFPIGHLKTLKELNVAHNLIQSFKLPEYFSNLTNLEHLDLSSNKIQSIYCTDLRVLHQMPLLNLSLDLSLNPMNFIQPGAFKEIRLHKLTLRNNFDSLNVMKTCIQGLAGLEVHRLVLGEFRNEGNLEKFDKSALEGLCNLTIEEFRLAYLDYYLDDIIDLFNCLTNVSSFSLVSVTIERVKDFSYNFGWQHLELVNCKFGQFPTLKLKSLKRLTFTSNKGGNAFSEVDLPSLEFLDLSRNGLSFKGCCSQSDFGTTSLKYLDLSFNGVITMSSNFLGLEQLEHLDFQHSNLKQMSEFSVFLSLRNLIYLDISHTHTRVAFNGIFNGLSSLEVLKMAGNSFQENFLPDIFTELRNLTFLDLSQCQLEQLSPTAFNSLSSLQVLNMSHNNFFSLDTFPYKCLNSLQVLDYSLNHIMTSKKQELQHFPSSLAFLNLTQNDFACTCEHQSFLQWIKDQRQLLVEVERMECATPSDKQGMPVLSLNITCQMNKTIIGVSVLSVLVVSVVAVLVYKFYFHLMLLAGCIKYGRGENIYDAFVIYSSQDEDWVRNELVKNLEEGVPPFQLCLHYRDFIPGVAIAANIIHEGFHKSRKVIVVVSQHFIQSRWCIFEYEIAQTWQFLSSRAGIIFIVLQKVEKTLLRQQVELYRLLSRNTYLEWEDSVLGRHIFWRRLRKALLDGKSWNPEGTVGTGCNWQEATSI
Target sequence (Q99836 whole entry, looked up): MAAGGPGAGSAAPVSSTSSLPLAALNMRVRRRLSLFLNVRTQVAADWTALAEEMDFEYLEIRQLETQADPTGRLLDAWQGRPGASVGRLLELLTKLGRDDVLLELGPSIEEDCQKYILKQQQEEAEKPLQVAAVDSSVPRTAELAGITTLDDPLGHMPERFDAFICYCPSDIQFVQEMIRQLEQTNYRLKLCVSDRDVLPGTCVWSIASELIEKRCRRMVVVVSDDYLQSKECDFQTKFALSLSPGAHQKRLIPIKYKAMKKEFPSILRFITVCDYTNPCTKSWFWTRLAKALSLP
PRMT1 confirm – PRMT1 methyltransferase inhibitors, confirmation, biochemical, fluorescence polarization, triplicate; shares compounds with PRMT1 inh; recombinant His-PRMT1, activity-based probe fluorescence polarization; inhibition, % at 2.79 µM; actives 42% (n = 3,300);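 active means mean inhibition across replicates above the hit cutoff derived for the earlier primary screen, cut at about 22% in these data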
Starred values were filed as active, the others as inactive; . = not tested or not shown. Shown are actives, neighbours in structure and some others; about 3.3% of the full set was active somewhere.

SMILES | PRMT1 inh | rCAG binder | NOD2-RIPK2 inh | ABHD5 PLIN5 PPI | TLR9-MyD88 block | TLR4 MyD88 comp | PRMT1 confirm
CCOC(=O)CC(=O)CSc1ncnc2c1nnn2-c1ccc(OC)cc1 | 62* | 15 | 7 | -2 | -7 | -20 | 79*
O=c1c2cc(Cl)ccc2oc2nc3n(c(=O)c12)CCCS3 | 63* | 14 | -7 | 2 | -21 | 8 | 52*
CSCCC(C(=O)Nc1c(C)cccc1C)N1CCC(Cc2ccccc2)CC1 (stereo not given) | 0 | 0 | 4 | 3 | . | . | .
CCOC(=O)c1c(C)nc(SCC(N)=O)c(C#N)c1-c1ccccc1 | 35* | -1 | -8 | 1 | 2 | 4 | -5
Cc1cc(C)nc(SCC(=O)c2ccc([N+](=O)[O-])cc2)n1 | 37* | 4 | -9 | -12 | 6 | 5 | 3
OC[C@@H]1CN(Cc2ccc3c(c2)OCO3)C[C@H](n2cnc3c(NCc4ccc(F)cc4)ncnc32)O1 | -2 | 2 | -5 | 0 | . | . | .
CCN1CCCCC(NC(C)=O)C1=O (stereo not given) | 4 | 3 | . | . | . | . | .
N#Cc1ccc(NC(=O)OC2CCC23CCC(c2ccccc2)CC3)cc1 (stereo not given) | 2 | 7 | . | . | . | . | .
O=C(NCCCN1CCCCC1)c1ccc(CS(=O)c2ccc(Cl)cc2)o1 (stereo not given) | 1 | 0 | 6 | 4 | -1 | . | .
O=c1c2cc(F)ccc2sn1-c1ccccc1Cl | 61* | 1 | -5 | -8 | 0 | . | 95*
O=C(CCN1CCCC1=O)NC1CCCc2c1cnn2-c1ccc(F)cc1F (stereo not given) | 1 | -1 | 4 | -2 | 3 | . | .
O=[N+]([O-])c1cc2c(cc1/C=N/NS(=O)(=O)c1ccc(Br)cc1)OCO2 | 34* | 9 | 0 | -4 | . | -2 | 11
Oc1ccc(CNc2ccccc2C(F)(F)F)c2cccnc12 | 47* | . | . | . | . | . | 33*
CCOC(=O)N1C(=O)C[C@](Sc2ccc(OC)cc2)(C(=O)N2CCOCC2)[C@H]1c1ccc(OC)cc1 | 47* | 0 | . | . | . | . | 43*
COC(=O)C1=C(C)NC(=S)NC1c1ccc(-c2cc(Cl)ccc2Cl)o1 (stereo not given) | 70* | 15 | 4 | 5 | 4 | . | 19
CC1CCCCC1NC(=O)CSc1nnc(COc2ccc(Cl)cc2)o1 (stereo not given) | 3 | -2 | -4 | -4 | 6 | . | .
Cc1cccc2nc(CSc3nc4cc([N+](=O)[O-])ccc4s3)cn12 | 53* | 3 | -6 | 6 | -14 | 6 | -3
COc1cc2ccccc2cc1C(=O)NNC(=O)c1ccccc1O | 40* | 20 | -3 | -3 | 1 | . | -4
O=C(O)CCc1ccc(S(=O)(=O)Nc2cc(C(F)(F)F)ccc2N2CCCC2)cc1 | 1 | 21 | 7 | -2 | -6 | . | .
Cc1ccc(N=C/C(C(=O)C(F)(F)F)=C(\O)c2ccco2)cc1Cl | 1 | 4 | 5 | 0 | -1 | 2 | .
O=C(/C=C/c1ccco1)c1ccccc1O | 6 | 9 | -7 | 8 | -9 | 15 | .
CCN1/C(=C/C(=O)c2ccco2)Sc2ccccc21 | 45* | 5 | -5 | -2 | 0 | -9 | 6
Cc1cc(C2C(C#N)=C(N)OC3=C2C(=O)CCC3)c(C)s1 (stereo not given) | -2 | 2 | 0 | 0 | 10 | 4 | .
O=C(CSc1nnc(-c2ccccn2)n1-c1ccc(Cl)cc1)Nc1cccc2ccccc12 | -1 | 3 | . | . | . | . | .
COC(=O)[C@]1(C)N[C@H](CN(C)C(=O)c2ccccc2)[C@@H]2C(=O)N(C)C(=O)[C@@H]21 | -4 | 2 | -1 | 12 | -7 | . | .
SMILES | PRMT1 inh | rCAG binder | NOD2-RIPK2 inh | ABHD5 PLIN5 PPI | TLR9-MyD88 block | TLR4 MyD88 comp | PRMT1 confirm
Cc1cccc(CCN(C(=O)c2csnn2)C(C(=O)NC2CCCC2)c2ccco2)c1 (stereo not given) | -1 | -1 | -8 | 0 | -11 | . | .
CC(C)C[C@H]1CNC(=S)N1CC1CCCN1C[C@H](CC(C)C)N1C[C@H](Cc2ccccc2)N(CC2CCCCCC2)C1=S (stereo not given in full) | 31* | -1 | 0 | -2 | -11 | . | 1
CCOC(=O)NC1(NCC(C)C)Oc2ccccc2O1 | 18 | -4 | -8 | 9 | 5 | 2 | .
NC(=O)CSCc1nc2ccccc2s1 | 27* | 10 | 2 | -13 | -6 | 4 | 20
Clc1ccc2nc(-c3ccco3)c(Cc3ccsc3)n2c1 | 47* | 33 | -14 | 49* | . | . | 23*
CC1=C(C(=O)O)N2C(=O)C(NC(=O)c3nn(C)cc3Cl)C2SC1 (stereo not given) | 6 | -1 | -2 | -10 | -7 | -6 | .
COC(=O)C1=C(O)/C(=C\c2ccc(CNS(=O)(=O)c3ccccc3)o2)N=C1C | 39* | 31 | -4 | 6 | -10 | -13 | 16
O=C(c1cccc(C(=O)N2CCN(c3ncccn3)CC2)c1)N1CCN(c2ncccn2)CC1 | -3 | -2 | -3 | 2 | 5 | -3 | .
O=C1CCCC2=C1C(c1ccc(Br)cc1)c1c([nH]c(=S)[nH]c1=O)N2 (stereo not given) | 49* | 24 | -4 | -16 | -1 | 0 | 38*
COc1cc(/C=N/n2c(-c3ccccc3)n[nH]c2=S)ccc1O | 3 | -4 | -9 | -3 | -16 | . | .
O=C1CCCN1CCC1CCN(C2CC(=O)N(c3ccc(Cl)cc3)C2=O)CC1 (stereo not given) | 50* | -3 | 22* | 18 | -3 | 15 | 9
O=C(c1ccc2c3c(cccc13)CC2)C1CCCN(Cc2cccnc2)C1 (stereo not given) | 1 | -7 | -8 | 5 | 6 | -10 | .
CCN(CC)c1ccc2nc3ccc(N)cc3[n+](-c3ccccc3)c2c1 | 26* | 3 | 3 | 19 | 5 | . | 13
COc1ccc(-n2c(SCC(=O)Nc3ccccc3OC)nc(O)c(Cc3ccccc3)c2=O)cc1 | 30* | 31 | -5 | 5 | 1 | . | 22*
O=C1C=CC(=O)N1c1ccc2ccccc2c1 | 70* | 6 | -8 | 19 | -9 | . | 90*
COc1ccc(S(=O)(=O)Nc2ccccc2C(=O)NCc2cccnc2)cc1OC | -2 | 4 | -1 | 6 | 4 | . | .
CCOC(=O)c1ccc(/[N+]([O-])=C/c2ccccc2)cc1 | 25* | -1 | -9 | -11 | -9 | . | 10
Cc1cccc(C)c1OC(=O)CCN1C(=O)C2C3C=CC(C4CC34)C2C1=O (stereo not given) | -2 | -7 | -13 | 2 | 1 | 4 | .
Cn1[nH]c(C(F)(F)F)cc1=O | -3 | 0 | -6 | 1 | 7 | -8 | .
